# Source: the supplement of paper PMC8728848
# The full list was thinned out, with the strongest signals kept by preference.
# B1: Apa (Mycobacterium tuberculosis), Rv1860 (protein)
# chain: MHQVDPNLTRRKGRLAALAIAAMASASLVTVAVPATANADPEPAPPVPTTAASPPSTAAAPPAPATPVAPPPPAAANTPNAQPGDPNAAPPPADPNAPPPPVIAPNAPQPVRIDNPVGGFSFALPAGWVESDAAHFDYGSALLSKTTGDPPFPGQPPPVANDTRIVLGRLDQKLYASAEATDSKAAARLGSDMGEFYMPYPGTRINQETVSLDANGVSGSASYYEVKFSDPSKPNGQIWTGVIGSPAANAPDAGPPQRWFVVWLGTANNPVDKGAAKALAESIRPLVAPPPAPAPAPAEPAPAPAPAGEVAPTPTTPTPQRTLPA
# Key:
# Assay in all cases: glycan array binding signal (z-score within array); higher = stronger binding
# Settings in all cases: glycan notation: IUPAC condensed, linker removed
# [1] = target: GalNAc(b1-4)GlcNAc(b1-2)Man
# Procedure, shortened: (§1)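 Glycan array binding is given as a within-array Z-score, which can be read as non-binding when negative. The arrays, 3228 of them, came from the Consortium for Functional Glycomics database and were retained only where the protein sequence was available. Z-scores were averaged across arrays of the same protein sequence at different concentrations or buffers and across linkers.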
# GalNAc(b1-4)GlcNAc6S = target: GalNAc(b1-4)GlcNAc6S
# Procedure, shortened: as §1
# GalNAc6S(b1-4)GlcNAc = target: GalNAc6S(b1-4)GlcNAc
# Procedure, shortened: as §1
# Glc(b1-4)Glc = target: Glc(b1-4)Glc
# Procedure, shortened: as §1
# Glc(b1-6)Glc = target: Glc(b1-6)Glc
# Procedure, shortened: as §1
# [2] = target: GlcNAc(b1-2)Man(a1-3)[GlcNAc(b1-4)][GlcNAc(b1-2)Man(a1-6)]Man(b1-4)GlcNAc(b1-4)[Fuc(a1-6)]GlcNAc
# Procedure, shortened: as §1
# [3] = target: GlcNAc(b1-2)[GlcNAc(b1-4)]Man(a1-3)[GlcNAc(b1-2)Man(a1-6)]Man(b1-4)GlcNAc(b1-4)GlcNAc
# Procedure, shortened: as §1
# [4] = target: GlcNAc(b1-2)[GlcNAc(b1-4)]Man(a1-3)[GlcNAc(b1-4)][GlcNAc(b1-2)[GlcNAc(b1-6)]Man(a1-6)]Man(b1-4)GlcNAc(b1-4)[Fuc(a1-6)]GlcNAc
# Procedure, shortened: as §1
# [5] = target: GlcNAc(b1-3)Gal(b1-4)GlcNAc(b1-3)[GlcNAc(b1-3)Gal(b1-4)GlcNAc(b1-3)]GalNAc
# Procedure, shortened: as §1
# [6] = target: GlcNAc(b1-3)[GlcNAc(b1-6)]GalNAc
# Procedure, shortened: as §1
# [7] = target: GlcNAc(b1-6)Gal(b1-4)GlcNAc
# Procedure, shortened: as §1
# GlcNAc(b1-6)GalNAc = target: GlcNAc(b1-6)GalNAc
# Procedure, shortened: as §1
# [8] = target: Man(a1-2)Man(a1-6)[Man(a1-3)]Man(a1-6)[Man(a1-2)Man(a1-2)Man(a1-3)]Man
# Procedure, shortened: as §1
# Man(a1-6)Man = target: Man(a1-6)Man
# Procedure, shortened: as §1
# MurNAc(b1-4)GlcNAc = target: MurNAc(b1-4)GlcNAc
# Procedure, shortened: as §1
# [9] = target: Neu5Ac(a2-3)Gal(b1-3)[GlcNAc(b1-6)]GalNAc
# Procedure, shortened: as §1
# [10] = target: Neu5Ac(a2-3)Gal(b1-4)GlcNAc(b1-2)Man(a1-3)[Neu5Ac(a2-3)Gal(b1-4)GlcNAc(b1-2)Man(a1-6)]Man(b1-4)GlcNAc(b1-4)GlcNAc
# Procedure, shortened: as §1
# [11] = target: Neu5Ac(a2-3)Gal(b1-4)GlcNAc(b1-2)Man(a1-3)[Neu5Ac(a2-3)Gal(b1-4)GlcNAc(b1-2)Man(a1-6)]Man(b1-4)GlcNAc(b1-4)[Fuc(a1-6)]GlcNAc
# Procedure, shortened: as §1
# [12] = target: Neu5Ac(a2-3)Gal(b1-4)GlcNAc(b1-2)Man(a1-3)[Neu5Ac(a2-6)Gal(b1-4)GlcNAc(b1-2)Man(a1-6)]Man(b1-4)GlcNAc(b1-4)GlcNAc
# Procedure, shortened: as §1
# [13] = target: Neu5Ac(a2-3)Gal(b1-4)[Fuc(a1-3)]GlcNAc(b1-6)[Neu5Ac(a2-3)Gal(b1-3)]GalNAc
# Procedure, shortened: as §1
# [14] = target: Neu5Ac(a2-3)Gal6S(b1-4)GlcNAc
# Procedure, shortened: as §1
# [15] = target: Neu5Ac(a2-3)Gal6S(b1-4)[Fuc(a1-3)]GlcNAc
# Procedure, shortened: as §1
# [16] = target: Neu5Ac(a2-6)Gal(b1-4)GlcNAc(b1-2)Man(a1-3)[Neu5Ac(a2-3)Gal(b1-4)GlcNAc(b1-2)Man(a1-6)]Man(b1-4)GlcNAc(b1-4)GlcNAc
# Procedure, shortened: as §1
# [17] = target: Neu5Ac(a2-6)Gal(b1-4)GlcNAc(b1-3)Gal(b1-4)GlcNAc(b1-6)[Gal(b1-3)]GalNAc
# Procedure, shortened: as §1
# Neu5Ac(b2-6)GalNAc = target: Neu5Ac(b2-6)GalNAc
# Procedure, shortened: as §1
# Neu5Gc(a2-3)Gal(b1-4)Glc = target: Neu5Gc(a2-3)Gal(b1-4)Glc
# Procedure, shortened: as §1
binder,measurement,setting,value
B1,glycan array binding signal (z-score),[1],-0.412
same,glycan array binding signal (z-score),GalNAc(b1-4)GlcNAc6S,-0.421
same,glycan array binding signal (z-score),GalNAc6S(b1-4)GlcNAc,2.78
same,glycan array binding signal (z-score),Glc(b1-4)Glc,2.25
same,glycan array binding signal (z-score),Glc(b1-6)Glc,-0.327
same,glycan array binding signal (z-score),[2],-0.607
same,glycan array binding signal (z-score),[3],-0.083
same,glycan array binding signal (z-score),[4],-0.482
same,glycan array binding signal (z-score),[5],0.26
same,glycan array binding signal (z-score),[6],-0.468
same,glycan array binding signal (z-score),[7],-0.453
same,glycan array binding signal (z-score),GlcNAc(b1-6)GalNAc,-0.174
same,glycan array binding signal (z-score),[8],0.102
same,glycan array binding signal (z-score),Man(a1-6)Man,-0.69
same,glycan array binding signal (z-score),MurNAc(b1-4)GlcNAc,-0.3
same,glycan array binding signal (z-score),[9],-0.268
same,glycan array binding signal (z-score),[10],-0.603
same,glycan array binding signal (z-score),[11],0.28
same,glycan array binding signal (z-score),[12],-0.452
same,glycan array binding signal (z-score),[13],0.026
same,glycan array binding signal (z-score),[14],-0.642
same,glycan array binding signal (z-score),[15],-0.633
same,glycan array binding signal (z-score),[16],-0.473
same,glycan array binding signal (z-score),[17],-0.533
same,glycan array binding signal (z-score),Neu5Ac(b2-6)GalNAc,-0.414
same,glycan array binding signal (z-score),Neu5Gc(a2-3)Gal(b1-4)Glc,-0.297
